Tests used:
Assay in all cases: PBM binding z-score (relative to random genomic background probes); higher = stronger binding; sequences stand for … in GC…GCGATTGACAGCGTAGAATGAAGG
[1] = tested on: FXR:RXRa (NR concentration 270 nM, RXRa partner concentration 90 nM)
How it was run: (§1)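 Regression normalization was applied to scanned fluorescence from custom Agilent 4×180K protein-binding microarrays. Before scanning, arrays were incubated 1 h with ligand-free nuclear receptor dimers, and binding was detected with antibodies against each partner (one per run). Binding z-scores use the random background probes as reference.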

[2] = tested on: LXRa:RXRa (NR concentration 270 nM, RXRa partner concentration 90 nM)
How it was run: as §1

[3] = tested on: LXRa homodimer (NR concentration 270 nM)
How it was run: as §1

[4] = tested on: LXRb:RXRa (NR concentration 270 nM, RXRa partner concentration 90 nM)
How it was run: as §1

[5] = tested on: LXRb homodimer (NR concentration 270 nM)
How it was run: as §1

[6] = tested on: PPARa:RXRa (NR concentration 270 nM, RXRa partner concentration 90 nM)
How it was run: as §1

[7] = tested on: PPARg:RXRa (NR concentration 180 nM, RXRa partner concentration 90 nM)
How it was run: as §1

[8] = tested on: PPARg:RXRa 270nM:90nM, anti-RXR (NR concentration 270 nM, RXRa partner concentration 90 nM)
How it was run: as §1

[9] = tested on: PPARg:RXRa 30nM:10nM, anti-RXR (NR concentration 30 nM, RXRa partner concentration 10 nM)
How it was run: as §1

[10] = tested on: PPARg:RXRa 90nM:30nM, anti-RXR (NR concentration 90 nM, RXRa partner concentration 30 nM)
How it was run: as §1

[11] = tested on: PPARg:RXRa DBDmut IVT, anti-RXR (DBD mutation: RXRa K156A/R161A, NR concentration 270 nM, RXRa partner concentration 90 nM)
How it was run: as §1

[12] = tested on: PPARg:RXRa IVT, anti-PPARg (NR concentration 270 nM, RXRa partner concentration 90 nM)
How it was run: as §1

[13] = tested on: PPARg DBDmut:RXRa IVT, anti-PPARg (DBD mutation: PPARg1 K132A/R137A, NR concentration 270 nM, RXRa partner concentration 90 nM)
How it was run: as §1

[14] = tested on: PPARg DBDmut IVT, anti-PPARg (DBD mutation: PPARg1 K132A/R137A, NR concentration 270 nM)
How it was run: as §1

[15] = tested on: PPARg homodimer (NR concentration 180 nM)
How it was run: as §1

[16] = tested on: PXR:RXRa (NR concentration 270 nM, RXRa partner concentration 90 nM)
How it was run: as §1

[17] = tested on: PXR homodimer (NR concentration 270 nM)
How it was run: as §1

[18] = tested on: RARa:RXR (NR concentration 270 nM, RXRa partner concentration 90 nM)
How it was run: as §1

[19] = tested on: RARa homodimer (NR concentration 270 nM)
How it was run: as §1

[20] = tested on: RARb:RXRa (NR concentration 270 nM, RXRa partner concentration 90 nM)
How it was run: as §1

Row | Sequence | PBM binding z-score [1] | PBM binding z-score [2] | PBM binding z-score [3] | PBM binding z-score [4] | PBM binding z-score [5] | PBM binding z-score [6] | PBM binding z-score [7] | PBM binding z-score [8] | PBM binding z-score [9] | PBM binding z-score [10] | PBM binding z-score [11] | PBM binding z-score [12] | PBM binding z-score [13] | PBM binding z-score [14] | PBM binding z-score [15] | PBM binding z-score [16] | PBM binding z-score [17] | PBM binding z-score [18] | PBM binding z-score [19] | PBM binding z-score [20]
1 | TCTTGTACATCAATAGAGGTTAAGAAAGTGCGCT | 0.725 | 3.49 | 0.473 | 1.79 | 0.532 | 1.82 | 0.201 | 1.72 | 3.01 | 2.08 | 1.8 | 1.66 | 1.53 | 1.13 | 0.454 | 2.94 | 0.485 | 1.98 | 0.123 | 1.08
2 | CCTAGCAGGCCAATATGGGTCACTCAAGGCTTGA | 0.719 | 2.76 | -0.00824 | 1.41 | -0.863 | 3.05 | 1.57 | 1.86 | 0.00421 | 1.15 | 3.27 | 4.11 | -0.447 | -0.637 | 0.511 | 1.14 | -0.649 | 1.65 | -0.474 | 1.44
3 | CGAACGAAGGCATGAGTTGATAGCAAATGCCGAT | -0.766 | -0.753 | -0.489 | -0.751 | -1.09 | -0.568 | 0.575 | -0.579 | -0.739 | -0.741 | -0.501 | -0.459 | -1.26 | -0.962 | -0.786 | -0.575 | -0.461 | -0.544 | -0.843 | -0.545
4 | ACTAGCAGGCCTAGGGTCACTCAAGATTAGTCCG | 1.77 | 1.89 | -0.469 | 1.82 | -0.871 | 2.81 | 1.99 | 3.41 | 1.39 | 2.89 | -0.156 | 0.917 | -0.943 | -1.16 | 1.39 | 2.65 | 0.0787 | 3.09 | -0.643 | 2.44
5 | ATCTCTAGGTAACAAGTTCACTGAAAGAGAGGAC | 1.15 | 1.44 | 1.22 | 1.56 | 0.913 | 2.74 | 2.49 | 2.9 | 1.37 | 2.56 | 3.4 | 3.15 | 1.22 | 1.68 | 1.6 | 2.83 | 2.82 | 2.02 | 0.943 | 2.18
6 | GGTCGGAGGACAAGGTCAGAGCTTTGTCCGTAGA | 2.18 | 1.7 | -0.109 | 1.42 | -0.689 | 2.43 | 0.581 | 1.58 | -0.506 | 0.714 | 0.195 | 1.61 | -0.429 | -1.06 | 1.09 | 1.63 | 0.0611 | 1.82 | -0.267 | 3.62
7 | GCTCGGAGGACAAGGTCAGAGCGTTGTCCGTAGA | 2.18 | 1.74 | -0.229 | 1.46 | -0.608 | 2.61 | 0.378 | 1.37 | -0.49 | 0.635 | -0.242 | 0.658 | -1.14 | -1.68 | 0.169 | 1.68 | -0.131 | 2.07 | -0.539 | 3.4
8 | CGAACTAGGTCAGAACAGGATAGTGAAGGATGAT | 1.16 | 0.877 | -0.252 | 0.463 | -0.465 | 3.33 | 5.21 | 4.24 | 1.75 | 3.34 | 7.17 | 7.33 | 2.09 | 2.21 | 1.07 | 0.283 | 0.0335 | 1.12 | 0.743 | 2.97
9 | TGAATGAGGTTAAAGATCAGGCAACGTGGCGTCG | 2.94 | 2.82 | -0.471 | 1.4 | 0.134 | 4.85 | 5.51 | 6.49 | 5.01 | 6.3 | 2.24 | 3.79 | 0.599 | 0.0672 | 0.811 | 1.83 | 0.118 | 2.92 | -0.39 | 2.02
10 | ATATGTAGGTTAGCTGGGGCCATTCAGACTAGGC | 0.601 | 1.15 | 0.0611 | 0.901 | 0.197 | 2.55 | 3.09 | 2.56 | 0.952 | 2.06 | 6.72 | 5.67 | 1.64 | 1.69 | 1.13 | 2.87 | 0.538 | 1.33 | 0.314 | 1.21
11 | TAGCCTAGGTCATGGGGCCAGTATAGTACGCATC | 4.54 | 3.52 | 0.182 | 2.77 | 0.0614 | 4.31 | 3.62 | 3.29 | 0.919 | 2.66 | 1.84 | 3.72 | 0.968 | -0.401 | 3.22 | 2.19 | -0.641 | 3.54 | 0.443 | 3.94
12 | CCTAGTTGGTCAAGGTCAAACACGCTATAGGTAC | 5.04 | 4.62 | 3.57 | 4.52 | 1.24 | 4.81 | 3.13 | 3.93 | 1.16 | 3.04 | 2.18 | 3.37 | 0.444 | 1.42 | 3.34 | 4.48 | 3.25 | 4.41 | 2.79 | 4.19
13 | TGAATGAGGTTGAAGATCAGGGAACGTGGCGTCG | 0.0849 | 0.195 | -0.576 | -0.271 | 0.232 | 0.989 | 1.11 | 2.33 | 0.813 | 1.97 | -0.653 | 0.294 | 0.451 | 0.38 | -0.432 | -0.193 | -0.315 | 0.257 | -0.208 | 0.206
14 | CGTCCAAGGTCAAAGGTCCGTGAAGAGATGACGG | 7.36 | 5.64 | 0.823 | 4.24 | 0.921 | 5.73 | 6.71 | 6.69 | 4.16 | 5.81 | 3.4 | 4.24 | 0.753 | 0.764 | 2.99 | 4.61 | 1.12 | 5.96 | 0.563 | 5.32
